40 compounds from PubChem BioAssay (NCATS) can be followed below.

Each structure is given as a SMILES string. Results filed as inconclusive are left out. Entries that show only a call come without a potency. Active and inactive are the calls of the source. Calls come from the whole dose curve; as a rule, active = well fitted inhibition curve with a large enough effect; inconclusive = small, poorly fitted or top-dose-only effect; inactive = flat fitted curve, though single readings scatter.
Potency is the fitted concentration of half-maximal effect.

Chain of Ubiquitin carboxyl-terminal hydrolase 1 (Homo sapiens) (O94782 whole entry, looked up): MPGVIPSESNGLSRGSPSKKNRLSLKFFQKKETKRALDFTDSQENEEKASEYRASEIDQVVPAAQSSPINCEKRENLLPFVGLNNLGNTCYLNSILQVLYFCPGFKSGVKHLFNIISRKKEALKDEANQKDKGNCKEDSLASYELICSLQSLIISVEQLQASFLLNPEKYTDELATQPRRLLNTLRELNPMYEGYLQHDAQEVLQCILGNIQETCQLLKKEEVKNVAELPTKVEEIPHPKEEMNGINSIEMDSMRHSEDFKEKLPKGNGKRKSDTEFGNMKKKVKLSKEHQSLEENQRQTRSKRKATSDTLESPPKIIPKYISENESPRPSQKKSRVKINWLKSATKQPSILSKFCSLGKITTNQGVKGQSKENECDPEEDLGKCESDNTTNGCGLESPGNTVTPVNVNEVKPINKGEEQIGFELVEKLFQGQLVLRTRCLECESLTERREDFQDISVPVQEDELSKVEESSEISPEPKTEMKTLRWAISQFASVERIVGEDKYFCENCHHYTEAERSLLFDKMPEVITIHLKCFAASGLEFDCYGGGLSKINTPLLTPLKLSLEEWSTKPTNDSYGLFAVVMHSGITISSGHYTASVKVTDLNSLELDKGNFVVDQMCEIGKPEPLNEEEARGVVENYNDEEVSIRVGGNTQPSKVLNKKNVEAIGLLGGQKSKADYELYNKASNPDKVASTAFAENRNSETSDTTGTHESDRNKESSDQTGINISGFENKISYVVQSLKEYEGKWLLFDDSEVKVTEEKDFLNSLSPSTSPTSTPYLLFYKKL

This test deals with Ubiquitin carboxyl-terminal hydrolase 1 (Homo sapiens) (UniProt O94782). Nature of the test: Inhibitors of USP1/UAF1: Pilot qHTS (AID 504865). Note: nearly all actives have a fitted effect of over 35% in size. Conditions: purified USP1/UAF1, Ub-rhodamine cleavage fluorescence; series mostly up to 114 µM. An excerpt:
Deubiquitinating enzymes (DUBs) are a class of enzymes that can cleave isopeptide bond formed between the C-terminal carboxylate of ubiquitin and a lysine side-chain amino group on the target protein. Among them, ubiquitin specific proteases (USPs) constitute the largest DUB family. Human USPs are emerging as promising targets for pharmacological intervention because of their connection to a number of human diseases, including prostate, colon and breast cancer (1, 2), pediatric acute lymphoblastic leukemia (3), and familial cylindromatosis (4). The advantage of inhibiting USPs lies in the potential specificity of therapeutic intervention that can lead to better efficacy and reduce nonspecific side effects.
In a collaboration between the University of Delaware and the NIH Chemical Genomics Center, a high-throughput screen assay was developed to screen for USP1/UAF1 inhibitors. This miniaturized assay has a fluorescent read-out and is used to screen the NIH Molecular Libraries Small Molecule Repository (MLSMR) in order to identify a small molecule that inhibits USP1.
NIH Chemical Genomics Center [NCGC]
NIH Molecular Libraries Probe Centers Network [MLPCN]
Assay Submitter (PI): Zhihao Zhuang, University of Delaware
1. Priolo, C., et al. (2006) The isopeptidase USP2a protects human prostate cancer from apoptosis. Cancer Res 66, 8625-8632
2. Popov, N., et al. (2007) The ubiquitin-specific protease USP28 is required for MYC stability. Nat Cell Biol 9, 765-774
3. De Pitta, C., et al. (2005) A leukemia-enriched cDNA microarray platform identifies new transcripts with relevance to the biology of pediatric acute lymphoblastic leukemia. Haematologica 90, 890-898
4. Kovalenko, A., et al. (2003) The tumour suppressor CYLD negatively regulates NF-kappaB signalling by deubiquitination. Nature 424, 801-805
3 microliters of reagents (buffer in columns 3 and 4 as negative control and 1nM USP1/UAF1 complex in columns 1, 2, and 5-48) are dispensed into Greiner black solid bottom 1536-well assay plates. Compounds are then transferred via Kalypsys pin tool equipped with 1536-pin array (10nl slotted pins, V&P Scientific, San Diego, CA). Following an incubation step of 15 min at room temperature, 1ul of Ub-Rho substrate (150nM final concentration) is added to initiate the reaction. The plates are immediately centrifuged at 1000 rpm for 15 seconds, and subsequently transferred to a ViewLux high-throughput CCD imager (PerkinElmer) wherein kinetic measurements of fluorescence are acquired using 480 nm excitation/540 nm emission filter set (6 reads every 60 seconds, see Table 1). All reagents are diluted in an assay buffer consisting of 50mM HEPES (pH 7.8), 0.5mM EDTA, 0.1 mg/ml BSA, 1mM TCEP, and 0.01% Tween-20.
As to `CNC(=O)O/N=C(/C)SC`, the Potency entry is “inactive”. With `COc1c2c(cc3c1OCO3)CC[N+](C)=C2` the entry was “inactive”; with `CNC1[C@@H](O)C(OC2C(N)C[C@H](N)[C@@H](O[C@@H]3OC(C(C)O)C(O)C(O)C3N)C2O)OC[C@]1(C)O` (stereo not given in full), “inactive”.

`CCN(CC)C(=O)N[C@@H]1C[C@@H]2c3cccc4[nH]cc(c34)C[C@H]2N(C)C1`: the Potency result was “inactive”. In the case of `CC(C)CC(CN)CC(=O)O` (stereo not given), the Potency result was “inactive”. As to `C=C[C@H]1CN2CC[C@H]1C[C@H]2c1[nH]c2ccccc2c1CCO`, the Potency result is “inactive”. `CCN1C[C@@]2(COC)CC[C@H](O)[C@@]34[C@@H]2C[C@@H]([C@@H]13)[C@]1(O)C[C@@H](OC)C2C[C@H]4[C@H]1[C@H]2OC(C)=O`: the Potency result is “inactive”. Regarding `CC1=C2CCC3C4CCC(=O)[C@@]4(C)CCC3[C@]2(C)CCC1=O` (stereo not given in full), the Potency result was “inactive”.

Take `CC(C)Nc1nc(Cl)nc(NC(C)C)n1`: the Potency entry is “inactive”. Consider `COc1c(CC=C(C)C)c2c(c3oc(=O)c(-c4ccc(O)cc4)c(O)c13)C=CC(C)(C)O2`, for which the Potency was 79.4 µM (active). With `Cc1cc(OC(=O)N2CCCCC2)c(C(C)C)cc1[N+](C)(C)C` the entry was “inactive”; with `CC1(C)C(O)CC(O)[C@]2(C)C1CC(O)[C@]1(C)C2CC[C@@]2(C)C(c3ccoc3)CC3OC312` (stereo not given in full), “inactive”. On to `C[C@]12CC[C@H](O)C[C@H]1CCC1C2CC[C@]2(C)[C@@H](c3ccc(=O)oc3)C[C@H]3O[C@]132` (stereo not given in full), for which the Potency result was “inactive”. Consider `CC1CC(O)[C@]2(O)[C@]13CC(=O)OC[C@@]2(C)[C@@](C)(O)C(=O)C3` (stereo not given in full), for which the Potency entry is “inactive”. Regarding `CC(=O)O.CC(=O)O.[Cd]`, the Potency result was “inactive”.

Take `N[C@H]1C[C@H]1c1ccccc1`: the Potency result was “inactive”. `C[C@@]12CC[C@H]3[C@@H](CC[C@]4(O)C[C@H](O)CC[C@@]34C=O)[C@]1(O)CC[C@@H]2C1=CC(=O)OC1`: the Potency entry is “inactive”. `CN1C2CC(OC(=O)C(CO)c3ccccc3)C[C@@H]1[C@H]1OC21` (stereo not given in full): the Potency result was “inactive”. With `COc1cc(C2c3cc4c(cc3C(OC(C)=O)[C@H]3COC(=O)C23)OCO4)cc(OC)c1OC` (stereo not given in full) the entry was “inactive”; with `CN1CCc2cc3c(cc2C1O)OCO3` (stereo not given), “inactive”. With `O=C1NC(=O)C(=O)C(=O)N1` the figure was 89.1 µM (active). For the compound `CC(=O)OC1C[C@H](O[C@@H]2C(O)C[C@H](O[C@@H]3C(O)C[C@@H](OC4CC[C@]5(C)C(CCC6C5CC(O)[C@@]5(C)C(C7=CC(=O)OC7)CC[C@@]65O)C4)OC3C)OC2C)O[C@H](C)[C@H]1O[C@H]1OC(CO)C(O)C(O)C1O` (stereo not given in full), the Potency result is “inactive”. Turning to `Cc1[nH]c2ccccc2c1CN(C)C`, the Potency entry is “inactive”. Take `C[C@H]1CC[C@@H]2[C@@H](C)C(=O)O[C@H]3O[C@@]4(C)CC[C@H]1[C@@]32OO4`: the Potency entry is “inactive”. With `C[C@@]12CC[C@H]3[C@@H](CC[C@@H]4C[C@H]5S[C@H]5C[C@]43C)[C@H]1CC[C@H]2O` the entry was “inactive”; with `CCN1C[C@]2(C)CC[C@H](O)[C@@]34[C@@H]5CC6[C@@H](OC)C[C@@](O)([C@@H]5[C@@H]6O)[C@H](C[C@@H]23)[C@H]14`, “inactive”.

Turning to `CC(=O)OC1C2C(OC(=O)Cc3ccccc3)C(C)CC2(OC(C)=O)C(=O)/C(C)=C/C2C(CC[C@@]13CO3)C2(C)C` (stereo not given in full), the Potency entry is “inactive”. With `C[C@@]12CCC(O)C[C@H]1CCC1C2CC[C@]2(C)C(=O)CCC12` (stereo not given in full) the entry was “inactive”; with `CN1Cc2c(ccc3c2OCO3)[C@@H]2[C@@H](O)Cc3cc4c(cc3[C@@H]21)OCO4`, “inactive”. `C=C1C/C(=C\C)C(=O)O[C@@H]2CCN3CC=C(COC(=O)[C@@]1(C)O)[C@H]23`: the Potency entry is “inactive”. Turning to `Oc1ccc2c3c1OC1C(O)CC[C@]4(O)C(C2)N(CC2CCC2)CC[C@]314` (stereo not given in full), the Potency entry was “inactive”. With `C[C@@H]1O[C@H](O[C@@H]2C=C3CC[C@H]4[C@@H](CC[C@]5(C)[C@@H](c6ccc(=O)oc6)CC[C@]45O)[C@@]3(C)CC2)[C@@H](O)[C@H](O)[C@@H]1O` the entry was “inactive”; with `COC1=CC(=O)O[C@@H](/C=C\c2ccccc2)C1`, “inactive”; with `COc1cc(C2c3cc4c(c(O)c3CC3COC(=O)C32)OCO4)cc(OC)c1OC` (stereo not given), “inactive”. For `NCC(=O)c1ccccc1`, the Potency result is “inactive”. Consider `CN1C[C@H](CO)C=C2c3cccc4[nH]cc(c34)C[C@@H]21`, for which the Potency is 31.6 µM (active). As for `CC1=NCCc2c1[nH]c1cc(O)ccc21`, the Potency entry was “inactive”. With `COc1cc2c(c(OC)c1OC)-c1ccc(O)c(=O)cc1[C@H](N)CC2` the entry was “inactive”; with `C=C1C2CCC3[C@@](CC[C@@H]4C(C(=O)O)CC(OC5OC(CO)C(OS(=O)(=O)O)C(OS(=O)(=O)O)C5OC(=O)CC(C)C)C[C@]34C)(C2)C1O` (stereo not given in full), “inactive”; with `COC1=CC2C3Cc4ccc(OC)c(O)c4[C@]2(CCN3C)CC1=O` (stereo not given in full), “inactive”.
